Legend:
Assay in all cases: PBM binding z-score (relative to random genomic background probes); higher = stronger binding; sequences stand for … in GC…GCGATTGACAGCGTAGAATGAAGG
[1] = test system: FXR:RXRa (NR concentration 270 nM, RXRa partner concentration 90 nM)
Procedure, shortened: (§1)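 On custom Agilent 4×180K arrays, double-stranded probes with 34-nt variable regions carried direct-repeat seeds, single-nucleotide variants, half-site ablations or random human genomic background. Ligand-free nuclear receptor dimers were applied for 1 h, and binding was read with antibodies against each partner (one per run). Binding z-scores come from regression-normalized fluorescence, with the random background probes as reference.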

[2] = test system: LXRa:RXRa (NR concentration 270 nM, RXRa partner concentration 90 nM)
Procedure, shortened: as §1

[3] = test system: LXRa homodimer (NR concentration 270 nM)
Procedure, shortened: as §1

[4] = test system: LXRb:RXRa (NR concentration 270 nM, RXRa partner concentration 90 nM)
Procedure, shortened: as §1

[5] = test system: LXRb homodimer (NR concentration 270 nM)
Procedure, shortened: as §1

[6] = test system: PPARa:RXRa (NR concentration 270 nM, RXRa partner concentration 90 nM)
Procedure, shortened: as §1

[7] = test system: PPARg:RXRa (NR concentration 180 nM, RXRa partner concentration 90 nM)
Procedure, shortened: as §1

[8] = test system: PPARg:RXRa 270nM:90nM, anti-RXR (NR concentration 270 nM, RXRa partner concentration 90 nM)
Procedure, shortened: as §1

[9] = test system: PPARg:RXRa 30nM:10nM, anti-RXR (NR concentration 30 nM, RXRa partner concentration 10 nM)
Procedure, shortened: as §1

[10] = test system: PPARg:RXRa 90nM:30nM, anti-RXR (NR concentration 90 nM, RXRa partner concentration 30 nM)
Procedure, shortened: as §1

[11] = test system: PPARg:RXRa DBDmut IVT, anti-RXR (DBD mutation: RXRa K156A/R161A, NR concentration 270 nM, RXRa partner concentration 90 nM)
Procedure, shortened: as §1

[12] = test system: PPARg:RXRa IVT, anti-PPARg (NR concentration 270 nM, RXRa partner concentration 90 nM)
Procedure, shortened: as §1

[13] = test system: PPARg DBDmut:RXRa IVT, anti-PPARg (DBD mutation: PPARg1 K132A/R137A, NR concentration 270 nM, RXRa partner concentration 90 nM)
Procedure, shortened: as §1

[14] = test system: PPARg DBDmut IVT, anti-PPARg (DBD mutation: PPARg1 K132A/R137A, NR concentration 270 nM)
Procedure, shortened: as §1

[15] = test system: PPARg homodimer (NR concentration 180 nM)
Procedure, shortened: as §1

[16] = test system: PXR:RXRa (NR concentration 270 nM, RXRa partner concentration 90 nM)
Procedure, shortened: as §1

[17] = test system: PXR homodimer (NR concentration 270 nM)
Procedure, shortened: as §1

[18] = test system: RARa:RXR (NR concentration 270 nM, RXRa partner concentration 90 nM)
Procedure, shortened: as §1

[19] = test system: RARa homodimer (NR concentration 270 nM)
Procedure, shortened: as §1

[20] = test system: RARb:RXRa (NR concentration 270 nM, RXRa partner concentration 90 nM)
Procedure, shortened: as §1

| Sequence | PBM binding z-score [1] | PBM binding z-score [2] | PBM binding z-score [3] | PBM binding z-score [4] | PBM binding z-score [5] | PBM binding z-score [6] | PBM binding z-score [7] | PBM binding z-score [8] | PBM binding z-score [9] | PBM binding z-score [10] | PBM binding z-score [11] | PBM binding z-score [12] | PBM binding z-score [13] | PBM binding z-score [14] | PBM binding z-score [15] | PBM binding z-score [16] | PBM binding z-score [17] | PBM binding z-score [18] | PBM binding z-score [19] | PBM binding z-score [20] |
| --- | --- | --- | --- | --- | --- | --- | --- | --- | --- | --- | --- | --- | --- | --- | --- | --- | --- | --- | --- | --- |
| AATACAGGCTCACTAGGCCAGAGTAGGTACGAAT | -0.561 | -0.71 | -0.282 | -0.839 | -0.695 | -0.441 | 0.692 | 0.176 | 0.027 | -0.114 | 0.83 | 1.96 | 0.786 | 0.55 | -0.108 | -0.759 | -0.466 | -0.759 | -0.709 | -0.981 |
| CAAACTAGGTCAAGGTCAAGGTCGGTTTGTGCCA | 6.47 | 5.41 | 3.72 | 4.28 | 0.954 | 6 | 9.57 | 7.87 | 6.34 | 8.36 | 8.6 | 8.73 | 2.59 | 1.56 | 5.52 | 5.33 | 2.34 | 5.61 | 2.92 | 5.2 |
| ATATCTAGGTAAGACTCAGTTCAGTGAAGAACGC | 0.211 | 0.372 | 0.425 | 0.221 | 0.484 | 1.35 | 1.55 | 1.27 | 0.124 | 0.928 | 5.77 | 4.56 | 2.06 | 1.25 | 0.747 | 0.999 | 1.25 | 0.287 | 1.13 | 0.401 |
| AGAATGAGGTTATTATGATCAGGGAATTGCGGTC | 1.62 | 1.46 | 0.202 | 1.16 | 0.134 | 2.71 | 1.93 | 1.96 | 0.795 | 1.48 | 3.67 | 2.89 | 1.32 | 0.834 | 0.53 | 1.11 | 0.371 | 1.34 | 0.69 | 1.24 |
| CCGAGTTGGTCAGGAGGTCACACACCGGATATGA | 3.49 | 3.18 | 1.86 | 2.93 | -0.213 | 4.03 | 2.62 | 3.24 | 0.983 | 2.36 | 0.95 | 2.61 | 0.01 | 0.0417 | 3.62 | 4.53 | 1.31 | 4.71 | 1.54 | 3.66 |
| TCATATAGGTAAACAGGTGCAAGTCCGTAAGTTA | 0.886 | 1 | 0.433 | 1.02 | -0.121 | 1.65 | 1.1 | 2.53 | 3.85 | 3.12 | 4.3 | 2.74 | 0.88 | 1.48 | 1.13 | 1.33 | 0.685 | 1.34 | 1.57 | 0.765 |
| ATATGTAGGTTAGCTGGGGTCATTCTGACTAGGC | 4.61 | 5.75 | 3.4 | 4.86 | 1.32 | 5.07 | 5.36 | 5.24 | 2.82 | 4.48 | 7.04 | 6.37 | 3.34 | 2.13 | 2.71 | 6.41 | 3.72 | 5.57 | 1.37 | 2.88 |
